Source: PubChem BioAssay (Corson Lab, School of Medicine, Indiana University)
This is one part of a sample in which hits are shown more often than they occur.
FECH block: human FECH heme synthesis enzyme inhibition; purified FECH, Ni-mesoporphyrin absorbance 550 nm; hit rate 3.3% among 20,000; P22830; AID 1671448; calls only at 10 µM (by protocol);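 active = enzyme reaction rate more than 3 SD below the solvent-only control wells on the same plate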;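 note: lower slope than DMSO wells means FECH inhibition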
Target sequence (P22830 whole entry, looked up): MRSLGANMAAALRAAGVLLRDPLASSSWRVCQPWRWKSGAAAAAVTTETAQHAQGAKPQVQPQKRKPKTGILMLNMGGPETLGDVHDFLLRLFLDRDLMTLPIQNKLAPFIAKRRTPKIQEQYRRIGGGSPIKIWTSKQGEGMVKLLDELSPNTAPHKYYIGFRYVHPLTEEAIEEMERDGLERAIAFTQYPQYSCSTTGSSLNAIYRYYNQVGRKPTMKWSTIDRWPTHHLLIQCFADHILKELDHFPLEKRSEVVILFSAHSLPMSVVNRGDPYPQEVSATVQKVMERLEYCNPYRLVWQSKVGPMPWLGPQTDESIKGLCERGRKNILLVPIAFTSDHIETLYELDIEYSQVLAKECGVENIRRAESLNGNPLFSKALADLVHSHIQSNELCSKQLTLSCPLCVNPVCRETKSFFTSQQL
* = called active by the depositor; i = inactive; + = active, no number.

SMILES	FECH block
OCc1ccc(-c2nccn2CCC2=CCCCC2)o1	i
O=C(O)COc1ccc(-n2cc(CCO)cn2)cc1Cl	i
CC(C)OCCCNC(=O)c1ccc(CN2C(=O)CCn3nc(-c4ccccc4)cc32)cc1	i
O=C(CCC(=O)N1CCc2cc(S(=O)(=O)Nc3ccc(F)cc3)ccc21)N1CCCCCC1	i
COc1ccc(-c2ncc3c(=O)n(Cc4cccc(C)c4)c(=O)n(C)c3n2)cc1	i
COc1ccc(S(=O)(=O)NCc2nc3cccnc3n2C2CCCC2)cc1	i
CCc1nccn1CCC(=O)N1CCC(Cc2nncn2-c2ccccc2)CC1	i
CCOC(=O)Cn1c(=O)n(-c2ccc(F)cc2)c2nc(-c3ccc(C)c(C)c3)nc(C(N)=O)c21	i
Cc1cccc(NCc2nc3nc4c(c(=O)n3[nH]2)CCC4)c1	+
COc1ccc(CNc2nc3nc(CNc4ccc(F)cc4)cc(=O)n3[nH]2)cc1	+
CSc1nc(-c2ccc(C)cc2)c(C#N)c(N2CCN(Cc3ccccc3)CC2)n1	i
Cc1ccc(C2=CC(c3ccccc3Cl)n3nc(NS(=O)(=O)c4ccccc4)nc3N2)cc1 (stereo not drawn)	+
Cc1nc(C(C)C)cc(N2CCCC(OCc3ccccn3)C2)n1 (stereo not drawn)	i
O=C(CN1CCC(c2ccccc2C(=O)O)C1)NCc1ccccn1 (stereo not drawn)	i
COc1ccc(N2C(=O)CCS2(=O)=O)cc1S(=O)(=O)NCc1ccc(C)cc1	i
CCCc1cc(=O)n2[nH]c(CNc3cccc(C(F)(F)F)c3)nc2n1	+
Cc1cc(N2CCCN(Cc3coc(-c4ccccc4)n3)CC2)ccn1	i
O=C(NCc1ccccn1)c1nc[nH]c1C(=O)NCc1cccc(C(F)(F)F)c1	+
Cc1cccc(CN(C(=O)c2sc(C)nc2C)C(C)C)c1	i
O=C(c1c[nH]c(=O)cn1)N1CCCCC1CCn1ccnc1 (stereo not drawn)	i
CCc1c(C)nc2ncnn2c1Sc1ccc(NC(=O)Nc2ccccc2)cc1	i
Cc1cc(C)n2nc(CN(C(=O)c3ccc(C(C)(C)C)cc3)c3cccc(Cl)c3)nc2n1	i
CCn1c(=O)n(Cc2cccc(OC)c2)c(=O)c2cnc(-c3ccc(OC)cc3)nc21	i
Cc1cc(-c2nc(C3(c4ccc(F)cc4)CCOC3)no2)n[nH]1 (stereo not drawn)	i
CCCCOc1ccc(CNC(=O)c2ccc(CN3C(=O)CCn4nccc43)cc2)cc1	i
SMILES	FECH block
CC(=O)c1ccc(NC(=O)CN2CCCN(Cc3cccc(C)c3)S2(=O)=O)cc1	i
CC(C)OCCCNc1nc(Nc2ccc(Cl)cc2)c2cnn(-c3ccccc3)c2n1	+
CCn1nc(C)c(NC(=O)CN(C)C(C)c2ccc3c(c2)OCCO3)c1C (stereo not drawn)	i
Cc1ccoc1C(=O)NCC1CN(S(C)(=O)=O)CCO1 (stereo not drawn)	i
CCC(NC(=O)c1ccccc1-n1cncn1)c1ccnn1C (stereo not drawn)	i
COc1cc(CN2CCC(=O)NCC2C)cc2c1OCO2 (stereo not drawn)	i
CCN(CCNC(=O)C1CCN(c2ccc(-c3ccccc3)nn2)CC1)Cc1ccccc1	+
CC(c1cccc(-c2cccc3c(N)ccnc23)c1)N(C)C (stereo not drawn)	+
CCc1ccccc1OCC(=O)Nc1ccccc1SCc1cc(=O)n2c(ncn2C(C)C)n1	i
CCC(=O)Nc1cccc(C(=O)NCc2cccc3[nH]ccc23)c1	i
CCc1ccc2c(c1)-c1ccccc1S(=O)(=O)N2CC(=O)Nc1ccc(F)cc1	+
COc1ccc(S(=O)(=O)NCc2nc3cccnc3n2Cc2ccccc2)cc1	i
CCn1c(=O)n(Cc2ccccc2Cl)c(=O)c2cnc(-c3ccc(OC)cc3)nc21	i
COc1ccc(Nc2nc(NCC3CCCO3)nc3c2cnn3-c2ccccc2)cc1 (stereo not drawn)	i
CN1C(=O)C2(CCN(C(=O)COCC3CCCCO3)CC2)c2ccccc21 (stereo not drawn)	+
Cc1ccc(C2=CC(c3ccc(Cl)cc3)n3nc(NC(=O)c4cccc(Cl)c4)nc3N2)cc1 (stereo not drawn)	i
COc1cccc(Cn2c(CNC(=O)c3ccccc3F)nc3cccnc32)c1	i
CCc1nc(-c2c(-c3ccccc3)ncn2CCSc2ncn[nH]2)c(C)[nH]1	i
C=CCN(CC=C)C(=O)CNC1CCN(S(C)(=O)=O)CC1	i
O=S(=O)(NCc1nc2cccnc2n1Cc1ccc(F)cc1)c1ccc(F)c(Cl)c1	i
COc1cc(Cl)cc2c1OC=CC(C(=O)Nc1ccc(S(N)(=O)=O)cc1)=C2	+
CC(C)Cc1nc(-c2nc3c([nH]2)CC(C)(C)CNC3=O)no1	i
CCOC(=O)Cc1ccc(NC(=O)Nc2c(C)nc3nc[nH]n3c2=O)cc1	i
O=C(NCC1CCCCO1)c1cc(COc2c(F)cccc2F)on1 (stereo not drawn)	i
O=C1CN(Cc2ccc(F)cc2Cl)S(=O)(=O)c2ccccc2N1Cc1ccc(Cl)cc1	i
SMILES	FECH block
CN1CC(=O)N(CC(=O)NCc2ccc(F)cc2)c2ccccc2C1=O	i
Cc1nn(C2CCCCC2)c2c1C(c1nc[nH]c1C)CC(=O)N2 (stereo not drawn)	i
CCc1cc(Sc2ccccc2NC(=O)c2ccc(C)cc2)n2nc(C)nc2n1	i
O=C(C1CCCO1)N1CCC(NCCN2CCc3ccccc32)CC1 (stereo not drawn)	i
CCCN(CCC)c1ncc(NS(=O)(=O)c2cc(C)cc(C)c2)cc1C(=O)O	+
Cc1cccc(C)c1NCc1cc(=O)n2[nH]c(NCc3ccc(F)cc3)nc2n1	i
Cc1ccc(C2=CC(c3ccc(F)cc3)n3nc(NS(=O)(=O)c4ccc(C)cc4)nc3N2)cc1 (stereo not drawn)	i
COc1ccc(Nc2nc(N(C)C)nc3c2cnn3-c2ccccc2)cc1	+
Cc1cc(C)n2ncc(CN3CCN(c4ncccc4C)CC3)c2n1	i
Cc1ccc(C)c(NS(=O)(=O)c2cc(N3C(=O)CCS3(=O)=O)ccc2C)c1	i
Cc1ccc(N(Cc2nc3nc(C)cc(C)n3n2)S(C)(=O)=O)cc1	i
Cc1ccc(Cl)cc1NC(=O)CN1CCCN(Cc2ccccc2)S1(=O)=O	i
O=C(NC12CC3CC(CC(O)(C3)C1)C2)c1cccc(NCc2cccs2)c1	i
Cc1ccc(-c2nc(CN3CCc4[nH]ncc4C3)c(C)o2)s1	i
CCc1cc(NCc2ccccc2C)n2nc(-c3cccnc3)nc2n1	i
CCN(CC)CCNC(=O)C1Cc2cc(S(=O)(=O)N3CCOCC3)ccc2N1C(C)=O (stereo not drawn)	i
COc1ccc(Cl)cc1Nc1c(-c2ccc3c(c2)CCCC3)c(=O)c1=O	i
Cc1nc(C)c(CNC(=O)c2ccc(NC(=O)c3ccoc3C)cc2)s1	i
CCc1c(C)nc2ncnn2c1Sc1ccc(NC(=O)c2ccccc2Br)cc1	i
CCOc1ccc(NC(=O)CN2CCCN(Cc3ccc(OC)cc3)S2(=O)=O)cc1	i
Cc1ccc(CNC(=O)c2[nH]cnc2C(=O)NCCC(C)C)o1	i
COc1ccccc1CNC(=O)c1[nH]cnc1C(=O)NC1CCCc2ccccc21 (stereo not drawn)	+
CCc1cccc(N2C(=O)N(Cc3cc(F)cc(F)c3)c3ccccc3S2(=O)=O)c1	+
COc1ccccc1CNC(=O)c1nc[nH]c1C(=O)NCc1ccccc1OC	+
O=c1c(NCc2ccccc2Cl)c(-c2ccc3c(c2)CCCC3)c1=O	i
CCOc1ccccc1NCc1nc2nc3c(c(=O)n2[nH]1)CCC3	i
O=C(NCCc1ccccc1)c1cccn1-c1nnc(N2CCCCC2)s1	+
CC1(C)[C@]2(C(=O)NCCCOc3cccnc3)CC[C@@]1(C)OC2=O	i
